# Compounds with a hit are over-represented: about 17% of the library has one in this group of screens.
# TDP1 block – blocks human tyrosyl-DNA phosphodiesterase 1. Q9NUW8. recombinant TDP1, AlphaScreen DNA substrate cleavage. Potency, µM (titrated, usually from 130 µM), without a hit: top-dose activity change, negative = inhibition, most hits filed as inhibitors. hit rate 0.28% among 350,000; further: on the % scale 0 is the no-effect control and ±100 the full control effect; nearly all actives have a fitted effect of over 40% in size
#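 Signal: AlphaScreen proximity between streptavidin donor and anti-FITC acceptor beads on intact substrate. Reaction: Tdp1 1 nM, substrate 15 nM final, 5 min RT after 15 min compound preincubation.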
# ClpP mod – qHTS Assay for Activators of ClpP; ATP-dependent Clp protease proteolytic subunit (Bacillus subtilis (strain 168)), P80244; purified B. subtilis ClpP, FRET peptide cleavage, 20 min; Potency, µM (series often up to 57.5 µM), inactives show top-dose activity change, negative = active; hit rate 1.9% among 340,000; AID 651965, 2013; active means well fitted falling curve with a large enough effect; inconclusive means small, poorly fitted or top-dose-only effect; inactive means no such curve, though single readings can be large or run the other way; further: the source files actives as falling curves though it sought activators and does not explain the sign; nearly all actives have a fitted effect of over 65% in size
#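 ClpP 10 microg/mL final, pH 8 Tris/KCl buffer with BSA, glycerol, Tween-20; compound pinned in; FRET-FV substrate; RT 20 min; Ex320/Em430; ΔFRET vs ADEP 5.8 microM, DMSO, no enzyme.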
# DT40 TDP1 no CPT – qHTS for Inhibitors of human tyrosyl-DNA phosphodiesterase 1 (TDP1): qHTS in cells in absence of CPT | DT40 Tdp1-/- hTDP1 cells, no CPT, ATP luminescence, 48 h | Potency, µM (top dose mostly 46.2 µM), inactives show top-dose activity change, negative = growth inhibition, actives largely listed as inhibitors | AID 686978, 2013 | hit rate 15% among 420,000; further: on the % scale 0 is the no-effect control and ±100 the full control effect; nearly all actives have a fitted effect of over 55% in size
#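 Stably hTDP1-transfected Tdp1-null chicken DT40 cells were treated with library compounds minus camptothecin and grown for at least 48 hr at 37 °C, after which cellular ATP was quantified by luminescence.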
# DT40 TDP1 CPT – growth inhibition of DT40 Tdp1-/-;hTDP1 cells with camptothecin (screen for TDP1 inhibitors) | chicken DT40 Tdp1-/-;hTDP1 cells + 20 nM CPT, ATP luminescence, 48 h | hit rate 12% among 420,000 | Potency, µM (highest dose often 46.2 µM), without a hit: at the highest dose activity change, negative = growth inhibition, usual class: inhibitors; further: on the % scale 0 is the no-effect control and ±100 the full control effect; nearly all actives have a fitted effect of over 55% in size
#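 Chicken DT40 Tdp1-/- cells stably complemented with human TDP1 were seeded at 400 cells/well in medium containing 20 nM camptothecin, exposed to pin-transferred compounds, and grown at 37 °C for at least 48 hr. Viability was read as ATP luminescence.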
# An asterisk follows results filed as active; ? = inconclusive; . = no result shown; ! = not confirmed by another sample; [ ] = dose if it differs, or a comment. Unless noted, the call rests on the fitted dose curve; in most records, active means well fitted curve in the direction sought with a large enough effect; inconclusive means small, poorly fitted or top-dose-only effect, or another doubt; inactive means no such curve, though single readings can be large; an effect the other way counts as inactive or inconclusive. Potency means the concentration at half of the fitted maximal effect.
SMILES,TDP1 block,ClpP mod,DT40 TDP1 no CPT,DT40 TDP1 CPT
CCOC(=O)[C@]12Cc3ccccc3[C@H]1N(C(C)C)C(=O)c1ccccc12,.,0%,23µM*,?
CCN(CC)C(=O)C(C)Oc1cccc2ccccc12 (configuration not stated),8%,.,.,.
CN(C)c1c([N+](=O)[O-])cc(N2C(=O)C=CC2=O)cc1[N+](=O)[O-],.,-13%,1.3µM*,1.3µM*
CCOc1cc(C)cc2oc(=O)c3c(c12)CCCC3,.,.,7%,0%
O=C1NC(=O)C(=Cc2ccc(OCCOc3ccc([N+](=O)[O-])cc3)cc2)C(=O)N1,1%,.,?,?
Cc1nc2ccccc2c(=O)n1-c1cccc(C(F)(F)F)c1,5%,28µM*,-3%,3%
COc1cc(CN2CCN(c3cc(C)ccc3C)CC2)ccc1O,0%,-2%,7.3µM*,7.3µM*
c1cnc(N2CC[C@@]3(CCCNC3)C2)nc1,.,.,-25%,?
CCN(C[C@H]1N[C@@](CC)(C(=O)OC)[C@H]2C(=O)N(Cc3ccccc3)C(=O)[C@@H]12)C(=O)Nc1ccc(Cl)cc1,.,2%,21µM*,?
Cc1cc(OC(=O)c2cccs2)c2c3c(c(=O)oc2c1)CCCC3,3%,-3%,5.2µM*,18µM*
CC(=O)OC[C@H](N)C(=O)c1ccccc1,6%,.,.,.
CC[C@@H]1CN2CCc3cc(OC)c(OC)cc3[C@@H]2C[C@@H]1C[C@H]1NCCc2cc(OC)c(OC)cc21,14%[56.1 µM],.,0.034µM*,-74%
O=C(Nc1ccc(Cl)c(C(F)(F)F)c1)NC1CC2CCCC(C1)N2Cc1ccccc1 (configuration not stated),5%,.,13µM*,18µM*
O=C(Nc1ccccc1)N1CC[C@@]2(CCCN(C(=O)Oc3ccccc3)C2)C1,.,.,-11%,5%
CCc1ccc(CNC(=O)C2CCN(C(=O)c3ccc(-n4c(C)cc5ccccc54)s3)CC2)cc1,-5%,-22%,18µM*,10µM*
CCn1ccnc1CN1CCCC(C(=O)c2ccc(OC)cc2OC)C1 (configuration not stated),1%,.,?,?
CCCCCCCn1c(=O)c(C(=O)Nc2cnccn2)c(O)c2ccccc21,.,.,0.58µM*,0.82µM*
COc1ccc(-n2c(/C=C/c3cccc(F)c3)nc3ccccc3c2=O)c(OC)c1,.,0%,?,13µM*
COc1cc2c(cc1OC)-c1c(OC)c(OC)c(C=O)c3c1[C@H](C2)N(C)CC3,11%,.,?,-79%
O=C(CCS(=O)(=O)c1ccc(Cl)cc1)Nc1cccc(S(=O)(=O)N2CCCCCC2)c1,.,-1%,?,?
COc1ccc(NC(=O)c2ccc(COCC(F)(F)C(F)F)cc2)cc1,-5%,0%,?,-25%
Cc1nc2ccccc2c(=O)n1-c1c(Cl)cccc1Cl,.,3%,18µM*,23µM*
COc1cc2c(cc1OC)CN(c1ccc([N+](=O)[O-])c(C(F)(F)F)c1)CC2,5%,-2%,21µM*,16µM*
O=C(NCCN1CCC(n2c(=O)[nH]c3ccccc32)CC1)c1ccc2ccccc2c1,.,-4%,?,23µM*
CCCn1c(=O)c2[nH]c(C3CCCC3)nc2n(CCCOC(=O)c2ccc(S(=O)(=O)F)cc2)c1=O,12%[56.1 µM],.,.,.
SMILES,TDP1 block,ClpP mod,DT40 TDP1 no CPT,DT40 TDP1 CPT
CNC(=O)O/N=C(/C)SC,3%,.,-3%,-5%
CCCCCCCCc1[se]c2ccccc2c1[Se]c1ccccc1,6%,.,.,.
O=C1NC(=O)C(=Cc2c(Cl)cccc2Cl)C(=O)N1,.,1%,13µM*,12µM*
CC(=O)N1CC(=O)Nc2ccc(Cl)cc2C1c1ccccc1 (configuration not stated),.,.,-10%,12%
CN(C)c1ccccc1,7%,-1%,16%,2%
CC(C)(C)n1nnnc1C(CCc1ccccc1)N1CCC2(CC1)C(=O)NCN2c1ccccc1 (configuration not stated),.,2%,15µM*,21µM*
CC(CNC(=O)c1ccc(CSc2nc3ccncc3n2Cc2ccc(F)cc2)cc1)c1ccccc1 (configuration not stated),3%,-9%,?,12%
CC(C)C(O)(C(=O)OC[C@@H]1CC[N+]2([O-])CCCC12)C(C)O (some centres not stated),0%,.,5%[9.04 µM],-5%[9.04 µM]
C=C(C)CCl,18%,.,.,.
COC(=O)c1c(OCc2cccnc2)cc(=O)n2c1CCN(Cc1cc3c(cc1Cl)OCO3)CC2,.,.,18µM*,?
C=CCN1CCc2cccc3c2C1Cc1ccc(O)c(O)c1-3 (configuration not stated),6%,.,5.2µM*,13µM*
O=C1NC(=O)C(C2CCOC2=O)N1 (configuration not stated),.,0%,0%,-4%
Cc1ccc(S(=O)(=O)c2nnn3c2nc(N2CCC(C(N)=O)CC2)c2cc(Cl)ccc23)cc1C,4%,?,5.2µM*,21µM*
CCc1cccc(CC)c1NC1=NCCN1,5%,.,.,.
COc1ccc(NC(=O)CN2C(=O)C(C)N=C(c3ccccc3F)c3cc(Cl)ccc32)c(OC)c1 (configuration not stated),0%,0%,?,?
CCN(CC)c1ccc(CNCCc2ccccc2F)cc1,5%,.,16µM*,?
C#CCOc1cc(C2C3=C(COC3=O)Nc3cc4c(cc32)OCO4)ccc1OC (configuration not stated),1%,-6%,-61%,21µM*
CN(C)CCO,7%,.,9%,-8%
CCOC(=O)c1c(-c2ccc(OC)cc2)oc2ccc(OC(=O)N(C)C)cc12,-4%,?,18µM*,?
COC(=O)C1=C(c2cccc(OC)c2OC)C[C@@H]2CC[C@H]1N2C(=O)NC1CCCCC1,.,-1%,?,-23%
C=C(C)[C@H]1O[C@H]2CC[C@@]3(C)[C@@](O)(CC[C@H]4[C@@H]5OC(C)(C)[C@H]6C[C@@H]7C(=C)Cc8c(Cl)cc9[nH]c(c5c9c8[C@@]76O)[C@@]43C)[C@]23O[C@@H]3[C@H]1O,12%,.,12µM*,?
Nc1c2c(nc3sc4c(c13)CCCC4)CCCC2,-4%,.,?,?
O=C(CN1CCN(C(=O)COc2cccc(F)c2)CC1)Nc1ccc(Cl)c(C(F)(F)F)c1,2%,0%,5.2µM*,21µM*
Cc1ccccc1C(=O)Oc1cccc(Nc2ncnc3ccccc23)c1,.,?,13µM*,16µM*
CCN1C(=O)c2ccccc2Sc2ccc(NC(=O)c3ccc(C)c(F)c3)cc21,-2%,-2%,?,?
COCCNC(=O)CN1C(=O)C(C)N=C(c2ccccc2)c2cc(Cl)ccc21 (configuration not stated),.,-2%,-12%,1%
O=C1C[C@@H]2OCC=C3CN4CC[C@]56c7ccccc7N1[C@@H]5[C@@H]2[C@H]3C[C@H]46 (tested in a mixture with another compound),6%,.,.,.
